# From PubChem BioAssay (NCI)
# About 83,000 compounds went through this panel and 20% of them were active in at least one assay; those are over-represented in the sample as a whole.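 Testing used 96-well plates and a 48-hour single-concentration exposure. Example: -40 means 40% of the starting cells died.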 A number with no mark means an inactive call. Calls of active or inactive are those of the source. How the source made its calls: active means growth percent below 10; inactive means the rest.
# Tests used:
# Assay in all cases: NCI-60 one-dose screen, 48 h (100 = growth as untreated, 0 = no growth, -100 = all killed)
# Conditions in all cases: 10 µM unless noted
# EKVX NSCLC = test system: EKVX NSCLC
# SN12C renal = test system: SN12C renal
# UO-31 renal = test system: UO-31 renal
# TK-10 renal = test system: TK-10 renal
# ACHN renal = test system: ACHN renal
# CAKI-1 renal = test system: CAKI-1 renal
# A498 renal = test system: A498 renal
# CCRF-CEM leukemia = test system: CCRF-CEM leukemia
# MOLT-4 leukemia = test system: MOLT-4 leukemia
# SR leukemia = test system: SR leukemia
Structure (SMILES),growth (EKVX NSCLC),growth (SN12C renal),growth (UO-31 renal),growth (TK-10 renal),growth (ACHN renal),growth (CAKI-1 renal),growth (A498 renal),growth (CCRF-CEM leukemia),growth (MOLT-4 leukemia),growth (SR leukemia)
O=C(CSc1nccc(=O)[nH]1)Nc1ccc(-c2nc3ccccc3[nH]2)cc1,111%,103%,108%,116%,101%,112%,116%,101%,111%,117%
CN1CCN(Cc2ccc(NC(=O)c3cncc(C#Cc4cnc5ccc(N6CCSCC6)nn45)c3)cc2C(F)(F)F)CC1,-47.1% (active),-69.5% (active),-11.5% (active),-25.9% (active),-91.4% (active),-26.7% (active),-81.9% (active),3.28% (active),4.9% (active),-31.9% (active)
O=C1[C@H]2Cc3c([nH]c4ccccc34)[C@@H](c3ccc(Br)cc3)N2C(=O)CN1C1CCN(Cc2ccccc2)CC1,35.5%,12.9%,38.5%,64.3%,30.6%,44.9%,61%,15.5%,12.7%,-10.6% (active)
CC1=C(C)C(=O)C(Nc2cccc(C(F)(F)F)c2)=C(Cl)C1=O,49.4%,87.6%,77.3%,184%,-37.7% (active),92.7%,55.2%,5.9% (active),23.5%,25%
COc1ccc(/C=N/Nc2ccnc3cc(Cl)ccc23)cc1Cl,12.2%,-70.8% (active),-90% (active),-81.6% (active),-99.8% (active),-83.5% (active),36.7%,-19.8% (active),-25.3% (active),-9.69% (active)
O=C(c1ccc(O)cc1)C1[C@H](c2ccc(Cl)cc2)[C@@H](c2ccccc2)NC12C(=O)Nc1ccc(Cl)cc12 (stereo not given in full),48.1%,-1.78% (active),35.4%,66.9%,16.8%,29.5%,50.8%,40.4%,10.3%,9.52% (active)
COc1ccccc1C(=O)CSc1nc(Nc2ccc(S(N)(=O)=O)cc2)c2ccccc2n1,92.6%,81.1%,90.6%,116%,92.1%,91.1%,99.8%,87.3%,93%,64.3%
CCN1C(=S)N(CC)C2C1NN=C1SC(c3ccccc3)=CC(=O)N12 (stereo not given),106%,110%,113%,103%,103%,98.6%,118%,97.5%,97.7%,52.1%
Cc1nc2cnc(N)c(C#Cc3cncc(C(=O)Nc4ccc(Cl)c(C(F)(F)F)c4)c3)c2nc1C,82.4%,36.3%,19.9%,67.7%,30.3%,18.8%,55.4%,23.2%,35.6%,-18.8% (active)
CCOC(=O)c1c(NC(=O)c2cccc(C(F)(F)F)c2)sc2cc(O)ccc12,84.8%,89.4%,60.1%,183%,93.4%,96.7%,77.1%,63.5%,81.6%,101%
N#Cc1c(-c2ccc(Cl)cc2)nc(SCc2ccc([N+](=O)[O-])cc2)nc1N1CCNCC1,51.9%,1.59% (active),22.4%,77.4%,-67.4% (active),13.6%,44.7%,-14% (active),-27% (active),-43.3% (active)
NC(=O)c1c(NC(=O)c2ccc(C3CCCCC3)cc2)sc2c1CCC(=O)C2,14.2%,23.7%,11.6%,16.7%,4.68% (active),-2.11% (active),67.6%,9.82% (active),11.3%,5.25% (active)
COc1cccc(NC2=CC(=O)C(C)=C(C)C2=O)c1,36.7%,80.5%,86%,135%,70.9%,93%,67.2%,15.8%,17.9%,23.2%
COc1ccc(CNS(=O)(=O)/N=C2\NC(=O)NC2=C(Cl)Cl)cc1,83.2%,20.7%,48.9%,41.6%,32.7%,45.9%,-9.6% (active),15.8%,19%,20.5%
O=c1[nH]c2ccccc2cc1CSc1ccccc1Nc1nccc(-c2ccc(C(F)(F)F)cc2)n1,64.7%,70.3%,72.3%,112%,48%,64.4%,85.5%,87.4%,63.5%,53.7%
O=C(CSc1nc2sc3c(c2c(=O)n1-c1ccc(Cl)cc1)CCCC3)NNC(=O)Nc1cccc(C(F)(F)F)c1,31.5%,14.6%,13.2%,48.3%,6.86% (active),13.7%,-5.48% (active),17.1%,8.64% (active),5.49% (active)
CS(=O)(=O)c1ccc(-n2cc(/C=C/C(=O)c3ccc(NC(=O)CO[N+](=O)[O-])cc3)c(-c3ccc(Cl)cc3)n2)cc1,90.5%,88%,115%,111%,88.5%,109%,117%,107%,119%,113%
COc1ccc(N/N=C/c2c(-c3ccc(S(C)(=O)=O)cc3)nc3ccccn23)cc1,69.2%,49.8%,30.2%,57.3%,32.2%,20.3%,35.6%,32%,18.6%,57.1%
O=C(CSc1nc2sc3c(c2c(=O)n1-c1ccc(Cl)cc1)CCCC3)N/N=C/c1ccc(F)cc1,90.3%,97.1%,83.2%,125%,108%,98%,96.8%,65.9%,69.3%,39.6%
COc1cc(-c2nc3ccc(-c4nnc(SCC(=O)Nc5ccc(C(C)=O)cc5)o4)cc3[nH]2)cc(OC)c1OC,94%,92.8%,85.2%,121%,98.9%,92.7%,95.4%,104%,110%,96.5%
N#Cc1nc(-c2ccccc2)oc1N1CCC(CO)C1 (stereo not given),77.4%,97.1%,88.7%,104%,105%,90.2%,76.4%,105%,108%,110%
Nc1c(C(=O)Nc2ccc(Cl)cc2)sc2nc(-c3cnccn3)cc(-c3cccs3)c12,71.7%,66.6%,67.7%,118%,17%,-6.36% (active),82.3%,88.6%,70.1%,40.7%
COc1ccc([C@@H]2c3[nH]c4ccccc4c3CC3C(=O)N(C4CCN(Cc5c(F)cccc5F)CC4)CC(=O)N32)c(OC)c1 (stereo not given in full),51.9% [5.26 µM],67.5% [5.26 µM],39.7% [5.26 µM],63.5% [5.26 µM],47.6% [5.26 µM],40.4% [5.26 µM],29.4% [5.26 µM],58.1% [5.26 µM],49% [5.26 µM],79.4% [5.26 µM]
O=C(CSc1nnc(-c2ccc3nc(-c4ccc(Cl)cc4)[nH]c3c2)o1)Nc1ccc(C(=O)/C=C/c2ccc(Cl)cc2)cc1,93.8%,84.9%,75.3%,129%,98.1%,83.6%,90.1%,86.4%,77.8%,49.7%
CCCCCCNC(=O)Oc1ccc(/C(=C(/C)c2ccccc2)c2ccc(OCCN3CCCCCC3)cc2)cc1,64.2%,42.8%,28.9%,104%,69.3%,35.9%,78.7%,16.3%,4.41% (active),-37.4% (active)
Nc1cc(-c2c[nH]c3ccc(Cl)cc23)nc2cc(-c3c[nH]c4ccc(Cl)cc34)nn12,54.4%,70.8%,61.3%,66.2%,24.3%,35.6%,32.2%,42%,33.3%,10.1%
